# PubChem BioAssay AID1117299 (National Center for Advancing Translational Sciences (NCATS), 2015)
# Some structures have more than one record in an assay (separate samples or runs), and their calls can disagree. Active and inactive are the calls of the source. Calls follow the shape of the full dose curve.
# Details: Ebola virus entry assay, green fluorescence channel
Compound,outcome,AC50
COc1cccc2c1C(=O)c1c(O)c3c(c(O)c1C2=O)C[C@@](O)(C(C)=O)C[C@H]3O[C@H]1C[C@H](N)[C@H](O)[C@H](C)O1,inactive,–
CCCNCC(O)COc1ccccc1C(=O)CCc1ccccc1 (stereo unspecified),inactive,–
CN(C)CCOc1ccc(/C(=C(/CCCl)c2ccccc2)c2ccccc2)cc1,–,1.93 µM (active)
C[C@@H]1O[C@@H](O[C@H]2CC[C@@]3(C)[C@H](CC[C@@H]4[C@H]3C[C@@H](O)[C@]3(C)[C@@H](C5=CC(=O)OC5)CC[C@]43O)C2)C[C@H](O)[C@@H]1O[C@H]1C[C@H](O)[C@H](O[C@H]2C[C@H](O)[C@@H](O)[C@@H](C)O2)[C@H](C)O1 (stereo in doubt),–,0.112 µM (active)
CC/C(=C(\c1ccccc1)c1ccc(OCCN(C)C)cc1)c1ccccc1,inactive,1.53 µM (active)
Cc1nnc(C(C)C)n1C1C[C@H]2CC[C@@H](C1)N2CC[C@H](NC(=O)C1CCC(F)(F)CC1)c1ccccc1 (stereo partly specified),inactive,–
COC(=O)Nc1nc2ccc(C(=O)c3cccs3)cc2[nH]1,–,0.685 µM (active)
CC[C@]1(O)C[C@@H]2CN(CCc3c([nH]c4ccccc34)[C@@](C(=O)OC)(c3cc4c(cc3OC)N(C)[C@H]3[C@@](O)(C(=O)OC)[C@H](OC(C)=O)[C@]5(CC)C=CCN6CC[C@]43[C@@H]65)C2)C1,–,0.137 µM (active)
COC(=O)Nc1nc2ccc(C(=O)c3ccccc3)cc2[nH]1,–,6.11 µM (active)
CCCSc1ccc2nc(NC(=O)OC)[nH]c2c1,inactive,–
CCC1=C[C@@H]2CN(C1)Cc1c([nH]c3ccccc13)[C@@](C(=O)OC)(c1cc3c(cc1OC)N(C)[C@H]1[C@@](O)(C(=O)OC)[C@H](OC(C)=O)[C@]4(CC)C=CCN5CC[C@]31[C@@H]54)C2,–,0.109 µM (active)
CN1[C@@H]2CC[C@H]1CC(OC(c1ccccc1)c1ccccc1)C2 (stereo partly specified),–,3.06 µM (active)
CCCCc1oc2ccc(NS(C)(=O)=O)cc2c1C(=O)c1ccc(OCCCN(CCCC)CCCC)cc1,inactive,–
CO[C@H]1C[C@@H]2CC[C@@H](C)[C@@](O)(O2)C(=O)C(=O)N2CCCC[C@@H]2C(=O)O[C@H]([C@@H](C)C[C@@H]2CC[C@H](O)[C@H](OC)C2)CC(=O)[C@H](C)C=C(C)[C@@H](O)[C@@H](OC)C(=O)[C@H](C)C[C@H](C)C=CC=CC=C1C,–,17.7 µM (active)
CCN(CC)CCNC(=O)c1c(C)[nH]c(/C=C2\C(=O)Nc3ccc(F)cc32)c1C,inactive,–
CN1CCN(CCCN2c3ccccc3Sc3ccc(C(F)(F)F)cc32)CC1,inactive,–
CC[C@]1(O)C[C@H]2CN(CCc3c([nH]c4ccccc34)[C@@](C(=O)OC)(c3cc4c(cc3OC)N(C=O)[C@H]3[C@@](O)(C(=O)OC)[C@H](OC(C)=O)[C@]5(CC)C=CCN6CC[C@]43[C@@H]65)C2)C1,–,0.217 µM (active)
COc1cc2c(c(OC)c1OC)-c1ccc(OC)c(=O)cc1[C@@H](NC(C)=O)CC2,–,0.0968 µM (active)
CN(C)CCCN1c2ccccc2CCc2ccc(Cl)cc21,–,7.69 µM (active)
CN1CCC[C@@H]1CCO[C@](C)(c1ccccc1)c1ccc(Cl)cc1,–,1.93 µM (active)
CO[C@H]1C[C@@H]2CC[C@@H](C)[C@@](O)(O2)C(=O)C(=O)N2CCCC[C@@H]2C(=O)O[C@H]([C@H](C)C[C@@H]2CC[C@H](OCCO)[C@H](OC)C2)CC(=O)[C@H](C)C=C(C)[C@@H](O)[C@@H](OC)C(=O)[C@H](C)C[C@H](C)C=CC=CC=C1C,inactive,–
C[C@]12CC[C@@H]3c4ccc(O)cc4C[C@@H](CCCCCCCCCS(=O)CCCC(F)(F)C(F)(F)F)[C@H]3[C@@H]1CC[C@@H]2O (stereo partly specified),–,3.06 µM (active)
CC[C@H]1OC(=O)[C@H](C)[C@@H](O[C@H]2C[C@@](C)(OC)[C@@H](O)[C@H](C)O2)[C@H](C)[C@@H](O[C@@H]2O[C@H](C)C[C@H](N(C)C)[C@@H]2O)[C@](C)(O)C[C@@H](C)CN(C)[C@H](C)[C@@H](O)[C@]1(C)O,–,7.69 µM (active)
CC[C@H]1OC(=O)[C@H](C)[C@@H](O[C@H]2C[C@@](C)(OC)[C@@H](O)[C@H](C)O2)C(C)[C@@H](O[C@@H]2O[C@H](C)C[C@H](N(C)C)[C@@H]2O)[C@](C)(OC)C[C@@H](C)C(=O)[C@H](C)[C@@H](O)[C@]1(C)O (stereo partly specified),–,5.44 µM (active)
CNCCCC12CCC(c3ccccc31)c1ccccc12,–,6.85 µM (active)
